Laboratory results taken from ChEMBL document CHEMBL4513216, “Probing the Open Global Health Chemical Diversity Library for Multistage-Active Starting Points for Next-Generation Antimalarials” (ACS Infect Dis, 2020).
Out of some 69,000 compounds screened, about 8,600 (12%) showed an effect of 50% or more. The sample as a whole holds a higher share of strong results than the screen did.

System: Plasmodium berghei
Assay: Screen against P. berghei liver stage (PbLuc), transformed with Luciferase, at 10uM
Assay type: functional, HepG2
Details: tested at 10 uM

| SMILES | INHIBITION [%] |
| --- | --- |
| COc1ccc(CNC[C@H]2COCc3nc4cccnc4n32)cc1 | 6.55 |
| CC(C)n1[nH]c(=O)c2c1NC(=O)CC2c1ccc(C#N)cc1 (stereo unspecified) | -1.04 |
| Cc1nn(C)c(C)c1C1CCCN1C(=O)CCCc1ccccn1 (stereo unspecified) | 23.4 |
| CCCc1cc(C(=O)N(C)Cc2cccc3ncccc23)n(C)n1 | 46.8 |
| COc1ccc(C(NCc2ccc(C#N)cc2)C2CC2)cc1 (stereo unspecified) | -22.3 |
| CC(C)[C@@H]1CN(CC(=O)NCc2ccco2)C[C@H]1NS(=O)(=O)N(C)C | 27.8 |
| O=C(NCCc1c[nH]cn1)c1ccc2c(c1)C(=O)N(C1CC1)C2=O | -36.3 |
| COc1cc(-c2nc(C3CC3)nn2-c2ccnc(C)c2)nc(OC)n1 | -10.2 |
| CC1(C(=O)NCc2cc(F)cc(F)c2)CCOCC1 | 37.5 |
| CC(C)c1noc(C(C)Nc2nccc(CCC(F)(F)F)n2)n1 (stereo unspecified) | 29.6 |
| CC1c2ccc(F)cc2CCN1C(=O)c1[nH]c(=O)[nH]c(=O)c1N (stereo unspecified) | 23.6 |
| O=C(c1ccccc1)N1CCS(=O)(=O)[C@@H]2CCNCC[C@@H]21 | 38.2 |
| Cc1ccc(C(=O)Nc2ccc(N(C)C)cn2)n1C | -75.9 |
| Cc1ccc(CN(CCCn2ccnc2)Cc2c[nH]nc2C(C)(C)C)s1 | 70.1 |
| CC(NC(=O)CSCC#N)c1ccc(F)cc1 (stereo unspecified) | -13.3 |
| O=C(c1ccncc1)N1C[C@@H](OCc2cccnc2)[C@H]2OCCC[C@H]21 | 10.6 |
| CC(C)Cc1cc(C(=O)O)nc2[nH]c(=O)[nH]c(=O)c12 | 41.2 |
| CN1CC2(CNCCN(C(=O)Nc3ccccc3)C2)CC1=O (stereo unspecified) | -36.8 |
| OC1(CNCCSc2ccccn2)CNCCOC1 (stereo unspecified) | 67.2 |
| CN(CC(=O)NC(C)(C)C)Cc1cccc2c1OCCO2 | 65 |
| CCOc1ncnc2c1CCN(S(=O)(=O)CC)CC2 | 30.5 |
| O=C(CC1CCN(c2ncnc3ccccc23)CC1)N1CCCC1 | 53.2 |

| SMILES | INHIBITION [%] |
| --- | --- |
| COc1c(C2CCCN2CC(=O)Nc2cc(C)on2)c(C)nn1C (stereo unspecified) | -102 |
| CC(=O)N1CCCN(C(=O)NC(C)c2csc3ccccc23)CC1 (stereo unspecified) | 21.8 |
| Cn1c(Cn2ccnc2)nnc1C1CCN(C(=O)c2ccoc2)CC1 | -62.8 |
| N#Cc1c(F)cccc1N1CCC(NS(=O)(=O)c2cccs2)CC1 | 24 |
| c1nc(NCc2cc3n(n2)CCN(C2CCCCC2)C3)c2nc[nH]c2n1 | 78.5 |
| O=C(O)Cn1nc(C2CC2)c2c(-c3cccs3)ccnc21 | 11.6 |
| Cc1noc(C)c1CC(=O)NCc1ccnc(OCC(F)(F)F)c1 | -9.535 |
| CC(C)n1cnnc1CN1CCC2(CCCN(C3CCCCC3)C2=O)C1 (stereo unspecified) | -64.1 |
| Cc1cccc(-c2ccc(C(=O)N3CCN(C4CC4)CC3)c(=O)[nH]2)c1 | 21.8 |
| Cc1ccc(CN2Cc3nnn(C)c3C(COCCN(C)C)C2)s1 (stereo unspecified) | 10 |
| Cn1cc(CN2CC[C@H]3C[C@H](c4nc(C5CC5)cs4)O[C@@H]3C2)cn1 | 41.8 |
| CC(C)C(=O)N1Cc2ccccc2CC2(CCCCN2C)C1 (stereo unspecified) | 53.2 |
| CNS(=O)(=O)c1ccc(CN2CCN(Cc3ncccc3C)CC2)cc1 | 49.1 |
| O=C(c1ccnn1COc1ccc(Cl)cc1)N1CCCC1 | 1.45 |
| CCn1cnc(NC(=O)N2CCCC(c3ccccc3)CC2)n1 (stereo unspecified) | 22.4 |
| O=C(Nc1nnc(C(F)F)s1)N[C@H](CCO)c1ccccc1 | 20.9 |
| Cc1ncc(CNC(=O)CCc2c(C)noc2C)c(C2CCCN2C)n1 (stereo unspecified) | 4.08 |
| O=C1NC(c2cnc(C3CCC3)s2)Nc2ncccc21 (stereo unspecified) | -44.2 |
| CNc1ccnc(NCCSc2nccn2C)n1 | 44.3 |
| NCC(=O)N1CCCC1c1nccnc1Nc1ncccn1 (stereo unspecified) | 59 |
| O=C1CSC(c2ccc(O)cc2)c2sccc2N1 (stereo unspecified) | 88.1 |
| Cc1cnc(C)c(N2CCN(CCCc3[nH]nc(C)c3C)CC2)n1 | 30.3 |

| SMILES | INHIBITION [%] |
| --- | --- |
| CC(C)CCN(C(=O)Nc1cccc(C(=O)N(C)C)c1)C1CC1 | 84.1 |
| NC(=O)c1cccc(OCC(=O)N2CCCC(n3ccnc3)C2)c1 (stereo unspecified) | 36.1 |
| COCc1cnc2n1CCN(C(=O)c1cc3cc(Cl)ccc3o1)C2C (stereo unspecified) | 46.6 |
| CNc1nc(C(=O)N2C[C@@H]3CC[C@H]2CN(C2CCOCC2)C3)cs1 | 12.8 |
| CCCc1cc(=O)n(CC(=O)NC(C)C)c(-n2nc(C)cc2C)n1 | 29.3 |
| Cc1cnc(N(C)CCCc2cnn(C)c2)nc1N(C)C | -0.996 |
| CNc1nnc(CCn2nc(C)c(Br)c2C)s1 | 7.38 |
| CCN(Cc1ccncc1)c1cc(C2CCNCC2)nc(C)n1 | 14.6 |
| Cc1nc(C2CCN(C[C@H](C)CO)CC2)cc(N2CCOCC2)n1 | 60.3 |
| Cc1cc(C)c(CNC(=O)N2CCCC2c2cc(C)on2)c(=O)[nH]1 (stereo unspecified) | 81.3 |
| CC(C)c1noc(CN2CCC(c3ccnn3CCO)CC2)n1 | -24.2 |
| CCc1nnc(C2Cc3ccccc3CN2Cc2ncc(Cl)n2C)o1 (stereo unspecified) | 1.84 |
| CCC(C)(C)NC(=O)CN1C=Nc2ccccc2S1(=O)=O | 19.6 |
| COC[C@H]1CN(CC2CC2)C(=O)[C@@H]2CCN(Cc3ccoc3)CC[C@H]12 | 11.3 |
| COc1ccccc1OCCCc1cccc(C#N)n1 | -34.1 |
| O=C1COC2(CCN(c3cccc(F)c3)CC2)CN1Cc1ccccn1 | 42.3 |
| CN(C)S(=O)(=O)N1CCOCC1CC(=O)NCCOc1ccccc1 (stereo unspecified) | 23.5 |
| CNc1cc(-c2ccncc2)ncn1 | 24.8 |
| Cn1cc(CC(=O)N2CCCC(c3ccn[nH]3)C2)cn1 (stereo unspecified) | 5.11 |
| Cc1cc(NC(=O)C(c2cccc(F)c2)N2CCOCC2)ccn1 (stereo unspecified) | 41.1 |
| c1cncc(CN2CCCC(Nc3ncnc4c3CCNCC4)C2)c1 (stereo unspecified) | 20.9 |
| Cc1noc(C)c1CN1C[C@H](OCc2ccncc2)[C@H]2OCCC[C@H]21 | -10.3 |

| SMILES | INHIBITION [%] |
| --- | --- |
| OCC1(NCc2cnc(-c3cccs3)s2)CCOCC1 | 0.0944 |
| Cc1c(S(=O)(=O)NCC(C)Cn2cc(Cl)cn2)cnn1C (stereo unspecified) | 35.8 |
| c1cnn(CC2CCCCN2Cc2nc(-c3ccsc3)no2)c1 (stereo unspecified) | 0.914 |
| Cc1nnc(NCCC(=O)NCc2ccccc2)c(C#N)c1C | 12.3 |
| CC[C@@H]1N(Cc2ccsc2)CCC[C@]12CCC(=O)N2CCOC | 52.4 |
| COc1ccc(OC)c(-c2cc(C(=O)NCC3(CO)CC3)n(C)n2)c1 | 6.54 |
| CCc1cnc(CN(C)C(C)C(=O)N2CCc3ccccc3C2)s1 (stereo unspecified) | 62 |
| O=C(NCCNc1ncccn1)C1CC(=O)N(C2CCCC2)C1 (stereo unspecified) | 21.6 |
| COc1ccc(OCCN2CCC(N3CCNC3=O)CC2)cc1 | 87.25 |
| CNc1cc2c(nn1)CCN(C(=O)c1cc(F)cc(F)c1)C2 | 17.7 |
| COc1ccc(F)cc1C(=O)N1C[C@H]2CC(OC)C[C@H]2C1 (stereo partly specified) | 23.2 |
| CS(=O)(=O)NCc1nnc2n1CCN(Cc1nccs1)C2 | 18.3 |
| c1cnc(N2CCC3(CCN(CC4CCOC4)CC3)C2)nc1 (stereo unspecified) | -10.2 |
| CCNC(c1ccc(Cl)cc1)c1cccnc1 (stereo unspecified) | 3.15 |
| O=C(NCC1CCN(c2ccncc2)CC1)C(O)c1ccccc1 (stereo unspecified) | 36.4 |
| CCn1nc(C)c(CNC(=O)c2nnc3ccc(OC)cc3n2)c1C | 41.6 |
| CNC(=O)COc1c(F)cc(Br)cc1C(C)=O | 9.04 |
| CC(C)CCC1=NC2(CCN(C(=O)CN3CCCC3=O)CC2)C(=O)N1 | 82.4 |
| CCC(CC)NC(=O)c1ncn2c1CN(CC)S(=O)(=O)c1ccccc1-2 | 52 |
| CCc1ncncc1C(=O)N1CCCC(n2nc(C)nc2C)C1 (stereo unspecified) | -31.8 |
| CCS(=O)(=O)N1CCOC2(CCCN(c3cnccn3)C2)C1 (stereo unspecified) | -7.59 |
| Cc1nc(COCc2cnc3n2CCN(CC2CCC2)C3C)cs1 (stereo unspecified) | 50.2 |

| SMILES | INHIBITION [%] |
| --- | --- |
| Cc1cccc(CN2CC3(CCN(S(=O)(=O)C4CC4)CC3)OCC2=O)n1 | 7.53 |
| CCOc1ccc2[nH]c(=O)c(CN3CCC(n4cnnc4)CC3)cc2c1 | 43.4 |
| CN1CCC(Cc2cncc(-c3ccccc3C(=O)O)n2)C1 (stereo unspecified) | 56 |
| COc1ccc(Cn2cc(C(=O)N(C)CCN(C)C)nn2)cc1 | 28.5 |
| CC(=O)N1CCC(NC(=O)CN2CCCc3c(F)ccc(C)c32)CC1 | 9.16 |
| CC(=O)Nc1cccc(OCCNC(=O)N(C)Cc2ccco2)c1 | -52.9 |
| CN(c1ccc(CNC(=O)c2c[nH]c(=O)c(Cl)c2)cc1)C1CCCCC1 | 77.6 |
| c1cn(CCNc2nc(NC3CC3)nc3c2CCNCC3)nn1 | 53.6 |
| CSC1=Nc2c(cnn2-c2ccc(Cl)cc2)C2=NCCCN12 | 64.8 |
| Cc1cc(C(=O)N2CCOCC2c2nc(C)c[nH]2)nc(O)n1 (stereo unspecified) | 27.75 |
| COc1cccc(C(=O)N2CCOCC2CN(C)C)c1OC (stereo unspecified) | 7.44 |
| CCN(CC)[C@@H]1CN(Cc2nccn2C)[C@@H]2CCCO[C@H]12 | 20.1 |
| CCn1nc(C(C)C)cc1C(=O)NCC1CCCN(c2ccccn2)C1 (stereo unspecified) | 45 |
| Cn1c(=O)[nH]c(=O)n2c(CC(=O)NCc3ccccc3)cnc12 | 19.3 |
| O=C(c1cccnc1)N1C[C@H]2CC[C@@H](C1)N(Cc1ccc(F)cc1Cl)C2 | -30 |
| O=C(NCCc1ccccc1)C1CCN(C(=O)Cn2cncn2)C1 (stereo unspecified) | 3.48 |
| Cn1cc(C(=O)NCCc2csc(-c3ccccc3)n2)ccc1=O | -8.92 |
| CN1CCC(c2nnc3ccc(C(=O)N4CCCCC4)cn23)C1 (stereo unspecified) | 82.8 |
